Results reported in PubChem BioAssay AID743258 (The Scripps Research Institute Molecular Screening Center, 2014).
Screen size: about 3,300 compounds; about 100 (3%) were called active. A selection follows. Unmarked numbers belong to inactive results. No stated cut-off is given here; in the data, active means inhibition above about 9.5%; inactive means the rest.

Target: 1-phosphatidylinositol 4,5-bisphosphate phosphodiesterase gamma-1 (Homo sapiens) (UniProt P19174)
Experiment: PLC-gamma1 enzyme inhibitors, counter-screen for PLC-beta3 inhibitor project, biochemical, fluorescence (AID 743258)
Details: purified PLC-gamma1, fluorogenic substrate, at 12.3 µM, active compounds read high

Chain of 1-phosphatidylinositol 4,5-bisphosphate phosphodiesterase gamma-1 (Homo sapiens) (P19174 whole entry, looked up): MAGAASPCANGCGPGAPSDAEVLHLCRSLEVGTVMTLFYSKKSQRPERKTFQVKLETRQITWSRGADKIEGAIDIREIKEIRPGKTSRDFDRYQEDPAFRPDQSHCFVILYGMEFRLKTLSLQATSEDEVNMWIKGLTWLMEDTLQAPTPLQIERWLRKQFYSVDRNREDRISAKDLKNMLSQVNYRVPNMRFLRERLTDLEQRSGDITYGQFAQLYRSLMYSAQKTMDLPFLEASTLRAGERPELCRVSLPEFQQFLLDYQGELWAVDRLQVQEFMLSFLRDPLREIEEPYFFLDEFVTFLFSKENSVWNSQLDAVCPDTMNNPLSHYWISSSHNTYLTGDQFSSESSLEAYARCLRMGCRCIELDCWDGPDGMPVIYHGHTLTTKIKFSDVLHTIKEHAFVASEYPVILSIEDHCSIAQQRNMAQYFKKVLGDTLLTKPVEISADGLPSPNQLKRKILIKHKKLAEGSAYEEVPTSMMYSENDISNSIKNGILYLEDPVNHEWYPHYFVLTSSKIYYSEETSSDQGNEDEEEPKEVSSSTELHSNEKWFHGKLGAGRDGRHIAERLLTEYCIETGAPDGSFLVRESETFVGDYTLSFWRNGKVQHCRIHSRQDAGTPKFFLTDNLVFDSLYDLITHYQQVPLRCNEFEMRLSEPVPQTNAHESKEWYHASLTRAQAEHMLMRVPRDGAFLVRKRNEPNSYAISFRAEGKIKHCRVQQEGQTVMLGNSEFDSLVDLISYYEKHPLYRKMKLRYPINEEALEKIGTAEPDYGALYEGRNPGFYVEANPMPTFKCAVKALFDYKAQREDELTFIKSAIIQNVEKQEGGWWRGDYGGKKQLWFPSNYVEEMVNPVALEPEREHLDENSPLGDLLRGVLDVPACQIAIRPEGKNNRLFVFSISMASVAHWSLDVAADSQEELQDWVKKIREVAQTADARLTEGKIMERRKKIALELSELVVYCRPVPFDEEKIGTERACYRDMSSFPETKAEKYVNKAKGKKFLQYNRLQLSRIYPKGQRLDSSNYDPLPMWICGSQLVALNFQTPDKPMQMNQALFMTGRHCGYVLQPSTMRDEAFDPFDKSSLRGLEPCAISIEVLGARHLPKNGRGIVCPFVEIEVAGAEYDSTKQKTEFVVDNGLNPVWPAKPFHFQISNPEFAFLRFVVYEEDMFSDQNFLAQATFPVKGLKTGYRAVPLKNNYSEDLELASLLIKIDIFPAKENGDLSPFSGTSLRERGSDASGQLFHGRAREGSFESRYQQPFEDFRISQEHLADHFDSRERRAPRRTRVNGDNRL

In order of rising inhibition:
1. COc1ccc(/C(C)=N/N2CCOCC2)c(O)c1  -16.2%
2. CCn1c(/C=C/Nc2ccccc2)[n+](CC)c2ccc(C(=O)OCC(F)(F)F)cc21  -14.3%
3. CC1(C)CC(=O)C=C(NCCN2CCNCC2)C1  -10.6%
4. CC(C)Oc1ccc(CC(=O)NNC(=S)Nc2ccc(Br)cc2)cc1  -9.3%
5. CCOc1ccc(NC(=O)[C@H](C)NC(=O)C2CC(=O)N(c3ccc(OC)cc3)C2)cc1 (stereo not given in full)  -8.84%
6. Cc1ccc(C)c(N2CCN(S(=O)(=O)c3c(C)[nH]c(C)c3C(=O)N3CCCC3)CC2)c1  -8.57%
7. CC(C)n1c(CN2CCN(Cc3ccccc3)CC2)nc2ccccc21  -8.55%
8. O=C(/C=C/c1c(F)cccc1Cl)Nc1nn[nH]n1  -8.5%
9. C/C(CC(C)C)=N\Oc1nc(C)cc(C)n1  -8.49%
10. CCOc1ccccc1NC(=O)c1cccnc1  -8.44%
11. OC(CNCC1CCCO1)Cn1c2ccc(Br)cc2c2cc(Br)ccc21 (stereo not given)  -8.03%
12. O=C(O)c1ccc(Cn2c(=S)[nH]c3cc(Cl)ccc3c2=O)cc1  -7.72%
13. C[C@]12c3[nH]c4ccc(Cl)cc4c3CCN1C(=O)[C@@H](CC(=O)NCCCn1ccnc1)C[C@@H]2C(=O)N1CCOCC1  -7.65%
14. CC(C)(C)c1ccc(C(=O)Nc2cc(Cl)c(Br)cc2C(=O)O)cc1  -7.48%
15. Cc1nc(Nc2ccccc2C)c2cnn(C)c2n1  -6.74%
16. O=C(CSc1nnc(-c2ccncc2)n1C1CCCCC1)Nc1ccccc1  -6.62%
17. CCc1ccc(-c2nc(SCC(=O)NC3CCCC3)n[nH]2)cc1  -6.5%
18. COc1ccccc1C(=O)Nc1cccc(C(=O)N2CCOCC2)c1  -6.49%
19. Cc1ccc(C(=O)N2CCN(C(=O)N3CCOCC3)CC2)cc1  -6.45%
20. CNC(=O)c1ccc(NC(=O)c2cccc(C(F)(F)F)c2)cc1  -6.45%
21. O=S(=O)(Nc1ccc(Oc2ncccn2)c(Cl)c1)c1ccc(F)cc1  -6.2%
22. Cc1ccc(-c2cn(S(=O)(=O)c3cccc([N+](=O)[O-])c3)nc2N)cc1  -5.96%
23. C[C@H](C(=O)N(C)c1ccccc1)[C@@H](O)c1ccc2ccccc2c1  -5.46%
24. CC(=O)c1c(C)[nH]c(C(=O)OCC(=O)Nc2cc(S(=O)(=O)N3CCCCC3)ccc2C)c1C  -5.44%
25. Cc1ccc(/C=N/NC(=O)CSc2nc3ccccc3o2)cc1  -5.43%
26. O=C(c1ccc2c(c1)OCO2)N1CCNc2ccccc2C1  -5.39%
27. CN(C(=O)c1ccc(NC(=O)Cc2cccc(NC(=O)C3CCN(C(=O)c4ccccc4)CC3)c2)cc1)C1CC1  -5.36%
28. CN(CC(=O)NC1CCCCC1)S(=O)(=O)c1ccc(Br)s1  -5.25%
29. CC1Oc2ccccc2N(Cc2cccnc2)C1=O (stereo not given)  -5.05%
30. CC(=O)C1=C(O)C(=O)N(c2cccnc2)C1c1ccc([N+](=O)[O-])cc1 (stereo not given)  -4.99%
31. Cc1ccc(S(=O)(=O)N2CCCCC2)cc1NC(=O)CCNC(=O)c1ccccc1  -4.84%
32. O=C(NCc1ccc(F)cc1F)[C@@H]1CCCN1C(=O)[C@@H]1CCCN1C(=O)c1cccc(Cl)c1  -4.84%
33. O=C(COc1ccc(Cl)cc1)N1CCN(c2cccc(C(F)(F)F)c2)CC1  -4.75%
34. Cc1cccc(C(=O)NCCCN2CCCC2=O)c1  -4.45%
35. CN(C)/C=C(/C(=O)c1ccc(Cl)cc1)S(=O)(=O)c1ccccc1  -4.31%
36. CCOc1cccc(-c2nnc3sc(COc4ccc(OC)cc4)nn23)c1  -4.31%
37. O=c1c2ccccc2c(-c2ccccc2)nn1Cc1ccccc1  -4.2%
38. COc1ccccc1C(=O)N1C(CC(=O)Nc2ccccc2C)C(=O)NC2CCCCC21 (stereo not given)  -4.18%
39. CCCCc1nc2ccccc2c(NC(=O)CN2CCN(C)CC2)c1CCC  -4.07%
40. C=CCn1c(SCn2nnc3ccccc3c2=O)nnc1-c1ccc(Cl)cc1  -4%
41. Cc1ccc(NC(=S)N(Cc2ccco2)C(C)c2cccs2)cc1 (stereo not given)  -3.86%
42. Cc1ccc(N2CC(C(=O)NCCS(=O)(=O)N3CCN(c4ccccc4)CC3)CC2=O)cc1 (stereo not given)  -3.74%
43. O=C(CCNS(=O)(=O)c1ccc(Br)cc1)NCC1CCCO1 (stereo not given)  -3.55%
44. Nc1nnc(SCC(=O)OCc2ccc(Cl)c(Cl)c2)s1  -3.53%
45. CCOC(=O)C1CCN(C(=O)c2ccccc2N(C)S(=O)(=O)c2ccccc2)CC1  -3.46%
46. O=C(NC12CC3CC(CC(C3)C1)C2)N1CCCC(CO)C1 (stereo not given)  -3.42%
47. CCOC(=O)[C@]12CCCC=C1N(CCCOC)C(=O)[C@@H]2CC(=O)N1CCOCC1  -3.38%
48. NC1=NN(c2cccc(C(=O)O)c2)C(=O)C1  -3.09%
49. CCN(CC)Cc1csc2ccc(Br)cc12  -2.99%
50. COC(=O)NC1(C(F)(F)F)NC(=O)N(C2CCCCC2)C1=O (stereo not given)  -2.81%
51. CCCCNc1ccc(C(=O)Nc2cccc(C)n2)cc1[N+](=O)[O-]  -2.76%
52. Cc1ccc(-n2ncc3c2CC(C)(C)CC3NC(=O)CCc2cnn(C)c2)cc1 (stereo not given)  -2.59%
53. CCCCn1c(SCC(=O)N2CCCC2=O)nc2cc(S(N)(=O)=O)ccc21  -2.51%
54. Cc1ccccc1C(=O)Nc1ccccc1Sc1ccccc1  -2.19%
55. Cc1cc(C)c(NC(=O)CN2CCOCCOCCOCCOCC2)c(C)c1  -2.06%
56. O=C1N[C@@H](c2ccccc2)COC(=O)[C@H](Cc2ccc(F)cc2)C/C=C\C[C@@H]1CC(=O)N(CCO)Cc1ccccc1  -2.05%
57. CN(C)S(=O)(=O)c1cccc(NC(=O)COC(=O)C2(c3ccccc3F)CCCC2)c1  -1.97%
58. CC(=O)C12CC(C)=C(C)CC1CC1C3CCC4=CC(=O)CCC4(C)C3CCC12C (stereo not given)  -1.14%
59. COCCCN(C(=S)Nc1c(C)cc(C)cc1C)C(C)c1ccncc1 (stereo not given)  -0.82%
60. Cc1cccc(NC(=O)c2ccc3c(=O)n(CC4CCCO4)c(=S)[nH]c3c2)c1 (stereo not given)  -0.76%
61. COc1ccc(C(N)c2csc(NC(=O)Nc3cccc(C(F)(F)F)c3)n2)cc1 (stereo not given)  -0.69%
62. COc1ccc([N+](=O)[O-])cc1N(CC(O)Cn1nnc2ccccc21)S(=O)(=O)c1ccc(C)cc1 (stereo not given)  -0.66%
63. O=C(Nc1ccc(Br)cc1)C1CCC(=O)N1Cc1ccccc1Cl (stereo not given)  -0.49%
64. CC1(C)CC(=O)C=C(NC2CC(C)(C)NC(C)(C)C2)C1  -0.48%
65. Cc1ccc(C(=O)Nc2ccc(C)c(S(=O)(=O)N(C)C)c2)s1  -0.35%
66. COc1cc(NC(=O)COC(=O)c2ccc([N+](=O)[O-])s2)cc(OC)c1OC  -0.3%
67. Cc1cc(NC(=O)COn2nnc3ccccc32)no1  -0.28%
68. COC(=O)CN1C(=O)C(O)=C(C(C)=O)C1c1ccc([N+](=O)[O-])cc1 (stereo not given)  -0.28%
69. Cc1c(C(=O)c2cccc([N+](=O)[O-])c2)c2ccccn2c1CCC#N  -0.24%
70. COCCNC(=O)C(c1ccc(O)cc1)N(C(=O)CCC(=O)Nc1nccs1)c1ccc(C)cc1 (stereo not given)  0.09%
71. NC1=CC(=O)C(=O)c2cccnc21  0.29%
72. O=C(CSc1ncn[nH]1)N/N=C/c1ccc(F)cc1  0.56%
73. CC1CCN(S(=O)(=O)c2ccc(S(=O)(=O)NCc3ccco3)cc2)CC1  0.59%
74. CCc1c(Nc2ccccc2C)nc(N)[nH]c1=O  0.72%
75. O=C(C(c1ccccc1)c1ccccc1)N1CCN(CC(O)COc2ccccc2)CC1 (stereo not given)  0.93%
76. Cc1ccc(S(=O)(=O)Cn2nnnc2CN2CCN(Cc3ccc4c(c3)OCO4)CC2)cc1  0.94%
77. CCOc1ccc(CCNC(=O)COC(=O)CCS(=O)(=O)c2ccc(C)cc2)cc1OCC  1.09%
78. CCC[C@H]1CCCC/C=C\CCCC(=O)OCCN1C(=O)OC(C)(C)C  1.42%
79. Cc1nc2ccccc2nc1CC(O)(c1ccccc1)c1ccccc1  1.82%
80. COc1cc(OC)nc(S(C)(=O)=O)n1  1.91%
81. O=C1c2ccccc2S(=O)(=O)N1CC(O)Cn1c2ccccc2c2ccccc21 (stereo not given)  2.37%
82. CCOC(=O)N1CCC(c2cc(=O)n(-c3ccccc3)[nH]2)CC1  2.8%
83. Cc1cccc([C@@H]2[C@@H]3C(=O)N(Cc4ccccc4)C(=O)[C@@H]3[C@]3(Cc4ccc(Cl)cc4)C(=O)N(c4cccc(Cl)c4)C(=O)N23)c1  3.36%
84. CCOC(=O)Nc1ccc(NC(=O)OCC)cc1  5.66%
85. COc1ccccc1CCNC(=O)CN1C(=O)NC2(CCCC2)C1=O  5.92%
86. CC(C)C(NC(=O)C1CCC(C(C)(C)C)CC1)C(=O)NCCCN1CCCCC1 (stereo not given)  8.08%
87. O=c1c([N+](=O)[O-])cc(C(F)(F)F)cn1Cc1cccc(Cl)c1  8.36%

C=CC1=C(C(=O)O)N2C(=O)[C@@H](NC(=O)/C(=N\OCC(=O)O)c3csc(N)n3)[C@H]2SC1 was tested, and the inhibition was 88.6% (active).
In the case of O=C1CS(=O)CN1c1ccc(Oc2ccccc2)cc1 (stereo not given), the inhibition is reported as 24.1% (active).
In the case of O=c1ccc2c(-c3ccccc3S(=O)(=O)O)c3ccc(O)c(O)c3oc-2c1O, the inhibition is reported as 26.6% (active).
